Reference: PubChem BioAssay (NCATS)
Results filed as inconclusive are left out. Active and inactive are the calls of the source. Unless noted, the call rests on the fitted dose curve; in most records, active means well fitted curve in the direction sought with a large enough effect; inconclusive means small, poorly fitted or top-dose-only effect, or another doubt; inactive means no such curve, though single readings can be large; an effect the other way counts as inactive or inconclusive.

Tests used:
[1] = test system: Zika virus NS2B-NS3 protease; experiment: Primary screen GU AMC qHTS for Zika virus inhibitors (AID 1347154); further: nearly all actives have a fitted effect of over 70% in size; further: potency means the concentration at half of the fitted maximal effect
Outline: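 Fluorogenic AMC-substrate cleavage by noncovalent NS2B-NS3 protease complex (25 nM, pH 8.0 Tris buffer with Tween 20) followed for 15 minutes at room temperature (~20% conversion). Percent inhibition from ex340/em450 signal change, fitted by 4-parameter Hill equation.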

[2] = target: Glucocorticoid receptor (Homo sapiens) (UniProt P04150); experiment: GR-GFP Redistribution (AID 450;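 active means compounds whose dose series gives a full or clear partial fitted curve of increased nuclear translocation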; further: potency means the concentration at half of the fitted maximal effect); conditions: U2OS GR-GFP nuclear translocation, laser cytometry, 2 h
Glucocorticoid receptor (Homo sapiens), sequence (P04150 whole entry, looked up, the tested form may be a part): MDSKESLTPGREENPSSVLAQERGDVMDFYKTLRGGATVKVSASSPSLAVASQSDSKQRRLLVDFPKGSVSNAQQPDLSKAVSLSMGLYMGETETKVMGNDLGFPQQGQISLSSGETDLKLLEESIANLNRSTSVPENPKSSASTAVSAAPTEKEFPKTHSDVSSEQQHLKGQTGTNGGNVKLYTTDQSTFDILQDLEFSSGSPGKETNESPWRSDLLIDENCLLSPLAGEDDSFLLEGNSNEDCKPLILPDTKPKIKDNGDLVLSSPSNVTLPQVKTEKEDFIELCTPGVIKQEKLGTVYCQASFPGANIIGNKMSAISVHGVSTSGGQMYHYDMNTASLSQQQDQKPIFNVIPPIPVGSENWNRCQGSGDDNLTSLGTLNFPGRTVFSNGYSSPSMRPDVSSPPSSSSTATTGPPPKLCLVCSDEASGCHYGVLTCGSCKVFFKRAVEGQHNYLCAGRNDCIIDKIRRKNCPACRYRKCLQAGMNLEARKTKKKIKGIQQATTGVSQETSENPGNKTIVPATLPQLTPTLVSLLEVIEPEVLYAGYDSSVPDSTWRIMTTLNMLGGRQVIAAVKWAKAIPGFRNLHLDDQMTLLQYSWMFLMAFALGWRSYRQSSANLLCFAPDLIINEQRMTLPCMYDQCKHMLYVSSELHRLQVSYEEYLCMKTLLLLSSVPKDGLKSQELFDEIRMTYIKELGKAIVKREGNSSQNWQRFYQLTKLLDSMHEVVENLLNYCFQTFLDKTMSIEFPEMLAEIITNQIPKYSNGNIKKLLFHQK

[3] = target: Glucocorticoid receptor (Homo sapiens) (UniProt P04150); experiment: GR-EFC Redistribution (AID 451; calls by dose curve; further: potency means the concentration at half of the fitted maximal effect); conditions: CHO-K1 GR-EFC translocation, beta-gal luminescence, 2 h
Outline: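 Translocation of GR-ED fusion to nuclear EA restores b-gal, read by luminescence after 1 h room-temperature detection. Engineered CHO-K1 biosensor cells, 1,000/well, exposed 2 h at 37 C to titrations up to 46 uM final.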

[4] = target: Mitogen-activated protein kinase 10 (Mus musculus) (UniProt Q61831); experiment: JNK3 AlphaScreen Assay (AID 530; active means well fitted curve in either direction with a large enough effect, not every such curve was filed as active;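 further: kinase came from lysate of stimulated human HepG2 cells; signal reports phosphorylation of biotinylated GST-cJun 1-79 at Ser73 with 10 µM ATP; series mostly up to about 57 µM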)
Outline: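 Compound titrations were preincubated 15 minutes at room temperature with substrate, antibody and pre-activated JNK3-containing HepG2 lysate. Reactions were started with 10 uM ATP and stopped with EDTA-containing bead buffer for AlphaScreen detection.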

[5] = target: Ubiquitin carboxyl-terminal hydrolase 1 (Homo sapiens) (UniProt O94782); experiment: Inhibitors of USP1/UAF1: Pilot qHTS (AID 504865);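 further: rhodamine fluorescence freed from ubiquitin-rhodamine substrate followed over time; top concentration of the series differs between compounds; nearly all actives have a fitted effect of over 35% in size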
Ubiquitin carboxyl-terminal hydrolase 1 (Homo sapiens), sequence (O94782 whole entry, looked up): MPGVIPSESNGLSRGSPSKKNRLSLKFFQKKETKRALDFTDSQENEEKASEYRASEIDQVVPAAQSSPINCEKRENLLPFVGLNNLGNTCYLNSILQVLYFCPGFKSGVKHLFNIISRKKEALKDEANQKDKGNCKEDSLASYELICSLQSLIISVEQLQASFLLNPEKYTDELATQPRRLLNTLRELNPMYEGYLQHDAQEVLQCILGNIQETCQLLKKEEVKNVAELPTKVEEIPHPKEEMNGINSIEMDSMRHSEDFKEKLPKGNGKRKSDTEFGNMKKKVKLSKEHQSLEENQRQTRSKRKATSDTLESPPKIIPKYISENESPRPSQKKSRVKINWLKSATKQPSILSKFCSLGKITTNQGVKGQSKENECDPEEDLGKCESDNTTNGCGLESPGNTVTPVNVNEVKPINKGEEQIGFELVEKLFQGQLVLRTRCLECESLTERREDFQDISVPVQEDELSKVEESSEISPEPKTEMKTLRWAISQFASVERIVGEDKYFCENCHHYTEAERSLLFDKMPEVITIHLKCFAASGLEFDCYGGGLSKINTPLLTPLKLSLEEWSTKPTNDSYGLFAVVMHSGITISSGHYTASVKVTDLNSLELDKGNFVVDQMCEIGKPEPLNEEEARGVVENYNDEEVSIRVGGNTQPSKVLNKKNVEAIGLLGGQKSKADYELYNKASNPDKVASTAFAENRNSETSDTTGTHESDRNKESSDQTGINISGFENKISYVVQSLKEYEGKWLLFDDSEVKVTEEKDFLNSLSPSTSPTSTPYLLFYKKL
Outline: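 Kinetic fluorescence assay: 1nM USP1/UAF1, 15 min compound preincubation, then 150nM Ub-Rho; 480/540 nm.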

[6] = target: DNA dC->dU-editing enzyme APOBEC-3G (Homo sapiens) (UniProt Q9HC16); experiment: qHTS for inhibitors of Vif-A3G interactions: Validation (AID 588379)
DNA dC->dU-editing enzyme APOBEC-3G (Homo sapiens), sequence (Q9HC16 whole entry, looked up): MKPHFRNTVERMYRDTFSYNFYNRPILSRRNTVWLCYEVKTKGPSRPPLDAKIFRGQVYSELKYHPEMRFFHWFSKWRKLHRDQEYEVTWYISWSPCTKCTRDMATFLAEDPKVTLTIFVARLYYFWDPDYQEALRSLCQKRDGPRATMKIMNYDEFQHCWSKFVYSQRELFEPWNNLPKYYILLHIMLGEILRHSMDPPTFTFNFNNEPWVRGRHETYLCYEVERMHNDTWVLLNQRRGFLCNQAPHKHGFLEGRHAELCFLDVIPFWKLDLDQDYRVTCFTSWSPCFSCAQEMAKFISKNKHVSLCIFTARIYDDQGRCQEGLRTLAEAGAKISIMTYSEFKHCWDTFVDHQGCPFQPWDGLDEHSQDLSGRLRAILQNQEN
Outline: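 HeLa cells stably expressing Vif and A3G-eYFP, 700 cells/well, incubated overnight at 37 deg C, then exposed to compound overnight at 37 deg C. Inhibition of Vif-mediated degradation read as increased yellow fluorescence (Ex 488/Em 500-530) by laser-scanning cytometry.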

[7] = HPAF-II Cancer Cell Toxicity qHTS against the NCATS CANVASS Library (AID 1347346); further: nearly all actives have a fitted effect of over 55% in size; further: potency means the concentration at half of the fitted maximal effect
Outline: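 Luminescence from CellTiter-Glo, added after 72 h compound exposure and a 15 min room-temperature incubation, served as the viability readout. HPAF-II cells (1000/well) received an 11-point concentration series.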

[8] = OV-SAHO Cancer Cell Toxicity qHTS against the NCATS CANVASS Library (AID 1347348); further: nearly all actives have a fitted effect of over 55% in size; further: potency means the concentration at half of the fitted maximal effect
Outline: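 Toxicity is measured over 72 h of compound exposure at 37 degrees C under 5% CO2. Each well holds 1000 cells, pre-incubated for 4 hours before dosing across an 11-point range. CellTiter-Glo luminescence gives viability.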

[9] = COV-362 Cancer Cell Toxicity qHTS against the NCATS CANVASS Library (AID 1347352); further: potency means the concentration at half of the fitted maximal effect
Outline: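 Luminescent ATP read-out (CellTiter-Glo, 15min at room temperature) measures survival after cells face an 11-point compound series for 72 hours at 37 degrees C/5% CO2.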

[10] = HEK293 24hr Apoptosis Induction qHTS against the NCATS CANVASS Library (AID 1347359)
Outline: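 Caspase-3/7 activation measured as luminescence from the DEVD-based Caspase-Glo reagent, 15 min at room temperature, following 24-hour compound treatment of HEK293 cells.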

[11] = HEK293 12hr Apoptosis Induction qHTS against the NCATS CANVASS Library (AID 1347361)
Outline: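 Apoptosis in HEK293 was scored as caspase-3/7 luminescence following 12 h treatment with a compound concentration series in qHTS format.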

[12] = test system: NAD(P)H diaphorase (Clostridium kluyveri); experiment: Diaphorse counterscreen qHTS: Assay Interference Panel against the NCATS CANVASS Library (AID 1347362)
Outline: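 Counterscreen for coupling-enzyme interference: resorufin fluorescence from resazurin/NADH turnover, read after 5 min at room temperature. Compounds were tested over an 11-point series after 15 min dark preincubation with diaphorase in PBS-Tween.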

[13] = target: Luciferin 4-monooxygenase (Photinus pyralis) (UniProt P08659); experiment: Firefly luciferase counterscreen qHTS: Assay Interference Panel against the NCATS CANVASS Library (AID 1347363); further: series mostly up to about 57 µM
Luciferin 4-monooxygenase (Photinus pyralis), sequence (P08659 whole entry, looked up): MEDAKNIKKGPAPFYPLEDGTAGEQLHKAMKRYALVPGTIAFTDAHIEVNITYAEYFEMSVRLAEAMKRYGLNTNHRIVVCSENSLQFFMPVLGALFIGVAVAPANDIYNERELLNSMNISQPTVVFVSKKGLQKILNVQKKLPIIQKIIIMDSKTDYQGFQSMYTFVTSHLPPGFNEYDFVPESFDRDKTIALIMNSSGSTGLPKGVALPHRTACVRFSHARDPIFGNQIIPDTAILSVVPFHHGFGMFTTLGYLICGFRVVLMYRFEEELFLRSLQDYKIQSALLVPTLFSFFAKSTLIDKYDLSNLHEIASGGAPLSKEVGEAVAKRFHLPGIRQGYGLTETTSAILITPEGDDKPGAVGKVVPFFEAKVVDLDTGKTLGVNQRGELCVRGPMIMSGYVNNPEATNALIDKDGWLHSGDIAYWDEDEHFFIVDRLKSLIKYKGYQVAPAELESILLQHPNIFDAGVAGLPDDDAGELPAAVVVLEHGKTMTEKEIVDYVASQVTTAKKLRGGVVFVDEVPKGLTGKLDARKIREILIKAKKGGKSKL
Outline: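 Luminescence inhibition readout: compounds (11-point qHTS) sat 15 min at room temperature with substrate mix (0.013 mM luciferin and ATP), then firefly luciferase was added and signal read 5 min later.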

[14] = KB-3-1 Cancer Cell Toxicity qHTS against the NCATS CANVASS Library (AID 1347366); further: nearly all actives have a fitted effect of over 75% in size; further: potency means the concentration at half of the fitted maximal effect
Outline: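 Seed KB-3-1 cells at 500/well in DMEM with 10% FBS, add compounds, incubate 72 hr at 37C and 5% CO2, then add CellTiter-Glo and read luminescence after 10 minutes.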

[15] = target: Nuclear receptor subfamily 1 group I member 3 (Homo sapiens) (UniProt Q14994); experiment: qHTS for Constitutive Androstane Receptor (CAR) Agonist screened against the NCATS CANVASS Library (AID 1347373);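 further: every well also contained 1.5 µM PK11195 alongside the test compound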
Nuclear receptor subfamily 1 group I member 3 (Homo sapiens), sequence (Q14994 whole entry, looked up): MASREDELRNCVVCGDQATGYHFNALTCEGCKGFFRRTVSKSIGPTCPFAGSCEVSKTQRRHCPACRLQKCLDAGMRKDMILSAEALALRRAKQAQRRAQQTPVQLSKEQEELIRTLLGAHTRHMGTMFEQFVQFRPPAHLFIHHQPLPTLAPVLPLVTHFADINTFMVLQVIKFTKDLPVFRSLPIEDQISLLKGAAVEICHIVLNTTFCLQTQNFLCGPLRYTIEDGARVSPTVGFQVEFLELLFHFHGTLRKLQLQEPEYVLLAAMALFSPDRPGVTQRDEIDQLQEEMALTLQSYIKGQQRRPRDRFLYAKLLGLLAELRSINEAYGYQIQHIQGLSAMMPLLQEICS
Outline: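 HepG2-hCAR-CYP2B6 cells, 2500/well, attached 4hr; cpd + PK11195 1.5uM final; 24hr 37C 5% CO2. CellTiter-Fluor viability read, then ONE-Glo luminescence for CAR activation.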

Measured: Potency

CC(C)[C@@]1(NC(=O)[C@H]2CC3c4cccc5[nH]cc(c45)C[C@H]3N(C)C2)O[C@@]2(O)C3CCCN3C(=O)[C@@H](Cc3ccccc3)N2C1=O (some centres not stated)
inactive: [1]

CCOC(OCC)P(=O)(O)CCCN
inactive: [2] > 46 µM | [3] > 46 µM | [4] | [5] | [6] | [1]

C[C@]12CC(O)C3[C@@H](CCC4C[C@@H](O)CC[C@@]43CO)[C@@]1(O)CCC2C1=CC(=O)OC1 (some centres not stated)
not listed: [1] | [2] | [3] | [4] | [5] | [6]
inactive: all other assays above

CC(C)C[C@H]1C(=O)N2CCCC2[C@]2(O)O[C@](NC(=O)[C@@H]3C=C4c5cccc6[nH]cc(c56)CC4N(C)C3)(C(C)C)C(=O)N12 (some centres not stated)
inactive: [1]

CC[C@@H](CO)NC(=O)[C@H]1C=C2c3cccc4[nH]cc(c34)C[C@H]2N(C)C1
active: [1] 29.9 µM
inactive: [2] > 46 µM | [3] > 46 µM | [6]

O=C1Nc2ccccc2C2(CCN(CCc3ccc(C(F)(F)F)cc3)CC2)O1
inactive: [1]

CCN1C[C@]2(C)CC[C@H](O)[C@]34C1C(C[C@H]23)[C@@]12CC[C@H](CC14)[C@](O)(COC(=O)c1ccc(OC)c(OC)c1)[C@H]2O (some centres not stated)
not listed: [1] | [2] | [3] | [4] | [5] | [6]
inactive: all other assays above

CO[C@H](c1ccccc1)[C@H]1NC(=O)C(C)NC(=O)C(C[C@@H](C)CO)N(C)C(=O)[C@@H](C(O)c2cn(C(C)(C)C3CO3)c3ccccc23)NC(=O)C(C(C)C=C(C)C)NC(=O)C(CC(C)C)N(C)C(=O)C(C(C)C)NC1=O (some centres not stated)
not listed: [1] | [2] | [3] | [4] | [5] | [6]
inactive: all other assays above

O=C(c1ccccc1O)c1[nH]c(Cl)c(Cl)c1-n1c(C(=O)c2ccccc2O)cc(Cl)c1Cl
inactive: [10] | [11] | [12] | [13] | [15]
active: [7] 1.33 µM | [8] 2.11 µM | [9] 2.11 µM | [14] 2.35 µM

CCCCCCC[n+]1ccc(-c2cc[n+](CCCCCCC)cc2)cc1
inactive: [3] > 46 µM | [5] | [6] | [1]

CC1(C)N(O)C(c2ccc(C(=O)O)cc2)=[N+]([O-])C1(C)C
inactive: [2] > 46 µM | [3] > 46 µM | [4] | [6] | [1]

CCC(=O)CCCCC[C@@H]1NC(=O)[C@H]2CCCCN2C(=O)[C@H]([C@@H](C)CC)NC(=O)[C@H](Cc2cn(OC)c3ccccc23)NC1=O
inactive: [10] | [11] | [12] | [13] | [15]
active: [7] 0.841 µM | [8] 3.75 µM | [9] 16.7 µM | [14] 1.18 µM

COc1ccc(C23Oc4cc(OC)cc(OC)c4[C@](O)([C@H](c4ccccc4)C2C(=O)NCCCCNC(=O)c2ccccc2)[C@@H]3O)cc1 (some centres not stated)
not listed: [1] | [2] | [3] | [4] | [5] | [6]
inactive: all other assays above

C/C(=C\[C@@H](N)C(=O)O)CP(=O)(O)O
inactive: [2] > 46 µM | [3] > 46 µM | [4] | [5] | [6] | [1]
